Screening data (PubChem BioAssay)
MsrA act: bovine methionine sulfoxide reductase A activation. purified bovine MsrA, absorbance read-out. activation, % at 10.6 µM. 360,000 tested, 0.3% active. AID 602163; in the data active = activation above about 7.5%
MsrA inhibitor: bovine MsrA inhibition. purified bovine MsrA, absorbance read-out. inhibition, % at 15.5 µM. 360,000 tested, 0.75% active. AID 651718
GC-A act: GC-A (human) enzyme activation; AID 1671463; activation, % at 10 µM; HEK293 GC-A cells, cGMP TR-FRET, EC30 ANP; 0% at EC30 ANP, 100% saturating ANP; 370,000 tested, 0.14% active; in the data active = activation above about 40%
NPR2 activator: GC-B (human) receptor activation; P20594; HEK293-GC-B cells, CNP EC30, cGMP TR-FRET; 0% at EC30 CNP, 100% saturating CNP; activation, % at 10 µM; 370,000 tested, 0.11% active;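 active = activation at 10 µM reaching about 35% in either raw or pattern-adjusted values, limit read from the data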
m5-HT2A agonist: mouse HTR2A agonism via beta-arrestin recruitment | P35363 | CHO-K1 mHTR2A beta-arrestin complementation, luminescence; percent of 30 µM serotonin response | activation, % at 7.6 µM | 360,000 tested, 0.66% active;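 active = activation above a run cutoff, the mean activation of all tested compounds plus 3 SD, cut at about 14% in these data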
Target sequence (P35363 whole entry, looked up): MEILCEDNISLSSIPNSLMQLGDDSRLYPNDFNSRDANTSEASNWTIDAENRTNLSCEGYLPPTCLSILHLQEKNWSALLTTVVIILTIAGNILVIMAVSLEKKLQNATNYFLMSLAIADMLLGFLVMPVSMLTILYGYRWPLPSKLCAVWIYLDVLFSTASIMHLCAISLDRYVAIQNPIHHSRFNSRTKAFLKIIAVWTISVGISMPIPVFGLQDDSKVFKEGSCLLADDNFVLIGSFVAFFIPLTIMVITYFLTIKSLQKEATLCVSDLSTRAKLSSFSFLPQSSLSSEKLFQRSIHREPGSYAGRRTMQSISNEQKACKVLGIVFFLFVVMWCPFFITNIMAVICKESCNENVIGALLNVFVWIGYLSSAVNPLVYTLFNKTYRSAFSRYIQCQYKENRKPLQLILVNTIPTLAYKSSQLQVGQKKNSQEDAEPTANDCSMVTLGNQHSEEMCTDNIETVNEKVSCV
MsrA conf: bovine MsrA inhibition, confirmed; shares compounds with MsrA inhibitor; purified bovine MsrA, absorbance read-out; inhibition, % at 15.5 µM; 2,300 tested, 41% active;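 also: coupled to thioredoxin reductase with NADPH and selenocystamine and DMSO as substrate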
A number is an active result; n = inactive; x = no result given. The list is not random: actives were taken first. Their share in the collection is about 1.8%. Rule as the data show it, unless noted: active = inhibition above about 4.5%; inactive = the rest.

SMILES	MsrA act	MsrA inhibitor	GC-A act	NPR2 activator	m5-HT2A agonist	MsrA conf
CCOC(=O)c1cccc(S(=O)(=O)N(CCO)Cc2cc3cc(OC)c(OC)cc3[nH]c2=O)c1	n	5.1	n	n	n	n
O=C1C=C[C@H]2CC[C@@H](O)[C@@H]1[C@@H]2Sc1ccccc1	x	x	n	n	x	x
CC(=O)c1ccc(-c2ccc(C(=O)NC3CC(C)(C)NC(C)(C)C3)o2)cc1	n	5.4	n	n	n	5.3
O=S1(=O)c2c(cccc2N2CCSCC2)Oc2ccccc2CN1Cc1cn(Cc2cccc(F)c2)nn1	x	x	n	n	x	x
CCOC(=O)N1CCN(C(=O)C[C@H]2C[C@@]3(C(=O)OC)C(=C[C@H](COCc4ccccc4)O[C@@H]3C)N(Cc3cccc4ccccc34)C2=O)CC1	x	x	n	n	x	x
CN=Cc1nc(-c2ccccc2)oc1O	n	9.9	n	n	n	7.3
CN(C)CCNc1ncnc2c1sc1nc(N3CCCC3)c3c(c12)CC(C)(C)OC3	n	n	n	n	n	x
OC[C@@H]1CC[C@@H]2O[C@H](CCc3ccc(-c4ccc(F)cc4)cc3)[C@H](n3cc(C4CC4)nn3)C[C@@H]2O1	x	x	n	n	x	x
C=CCC1S/C(=N/N=C/c2cccs2)NC1=O (stereo not given)	n	6.7	n	n	n	5.7
Nc1ccc2nc(-c3ccc(N)c(Cl)c3)[nH]c2c1	n	5.5	n	n	n	5.5
COCCCNCCOCCSc1ccc(Cl)cc1	n	n	n	n	n	x
CCOC(=O)[C@@]12CN(C(=O)OC(C)(C)C)CC=C1N(Cc1ccc(OC)cc1)C(=O)[C@H]2CC(=O)N1CCOCC1	x	x	n	n	x	x
Cc1cc(/C=C(\C#N)C(=O)O)c(C)n1-c1ccc(Br)cc1	n	7.4	n	n	n	4.8
Cc1ccc(S(=O)(=O)NCC(c2ccc3c(c2)OCO3)N2CCN(c3ccccc3)CC2)cc1 (stereo not given)	n	n	n	n	n	x
COC(=O)[C@@]12CCCCC3=C1N(CCC3)C(=O)[C@H]2CC(=O)NCCc1ccccc1OC	x	x	n	n	x	x
CC1CC(=O)NN=C1c1ccc(N(C)C)c([N+](=O)[O-])c1 (stereo not given)	n	4.7	n	n	n	n
C[C@H]1C2CC(OC(=O)Nc3ccc4c(c3)OCO4)C(C2)[C@H]2CCCCN21 (stereo not given in full)	x	x	n	n	x	x
O=c1cc(-c2ccc(O)cc2)oc2ccc(O)cc12	n	5.5	n	n	n	n
CCOCCn1c(=NC(=O)CSCC(=O)Nc2cc(C)on2)sc2cc(OC)ccc21	n	6.3	n	n	n	n
COCCn1c(=NC(=O)CSCC(=O)NC2CCCCC2)sc2cc(OC)ccc21	n	n	n	n	n	x
CCOC(=O)[C@@]12CCCC3=C1N(CCC3)C(=O)[C@H]2CC(=O)NCCCN1CCCC1=O	x	x	n	n	x	x
Cc1ccc(OCCNCc2ccccc2)c(C)c1	n	n	n	n	n	x
COc1cc2sc(-c3ccc(S(C)(=O)=O)cc3)c(C(=O)NCCCCO)c2cc1OC	n	5.5	n	n	n	n
C=CCn1c(SCC(=O)Nc2ccc(O)cc2)nc2sc(C)c(C)c2c1=O	n	n	n	n	n	x
CC1Sc2ccc(C#N)cc2N(Cc2cccc(C(F)(F)F)c2)C1=O (stereo not given)	n	5.4	n	n	n	n
SMILES	MsrA act	MsrA inhibitor	GC-A act	NPR2 activator	m5-HT2A agonist	MsrA conf
Cc1cc(C)cc(NC(=O)C2(C(=O)C3CC3)CC(c3ccccc3C(F)(F)F)=NO2)c1 (stereo not given)	x	x	n	n	x	x
Cn1c(SCC(=O)NCC2CCCO2)ncc(C(=O)Nc2ccc(F)cc2)c1=O (stereo not given)	n	n	n	n	n	x
Fc1ccc(N2CCN(C3=Nc4ccccc4Sc4ccccc43)CC2)cc1	x	x	n	n	x	x
CCC[C@H]1[C@@H](NC(=O)c2cccc(C)c2)CC[C@@]23CCCN2C(=O)CCC[C@@H]13	x	x	n	n	x	x
CC(=O)c1cccc(Nc2cc(C)nc3c(C)cc(C)cc23)c1	n	5.9	n	n	n	n
O=C(O)c1ccc(N/N=C/c2cccc(F)c2)cc1	n	6.8	n	n	n	6.7
Cc1cc(/C=C2\NC(=S)N(C)C2=O)ccc1N1CCCC1	n	n	n	n	n	x
C#CCOC(=O)CCCNc1ccc([N+](=O)[O-])cc1[N+](=O)[O-]	n	n	n	n	n	x
O=C(O)c1ccc(N2C(=O)c3cccc4c(C(=O)O)ccc(c34)C2=O)cc1	n	5.5	n	n	n	n
CCN(CC)C(=O)CC[C@@H]1CC[C@]2(CCCN(Cc3ccc(Cl)cc3)C2)O1	x	x	n	n	x	x
